# Laboratory results from PubChem BioAssay (NCI).
# This is part of a sample that, as a whole, favours compounds with a hit. Of some 83,000 tested, about 20% had one in any assay.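 Each cell line was grown in a 96-well plate and treated with one concentration of compound for 48 hours. Values below 10 were considered active.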 A number with no mark means an inactive call. Activity calls are given as the source filed them.
# Test system: SW-620 colon
# Assay: NCI-60 one-dose screen, 48 h (100 = growth as untreated, 0 = no growth, -100 = all killed)
# Conditions: 10 µM unless noted
row,Structure (SMILES),growth
1,CCCCNc1ccc2c3c(cccc13)C(=O)N(c1cccc(-c3nn(-c4ccccc4)cc3-c3nc4ccccc4s3)c1)C2=O,105%
2,COc1ccc(-c2cc(-c3cc(OC)c(OC)c(OC)c3)[nH]c(=O)c2C#N)cc1,93.4%
3,COc1cc(C2CC(c3ccc(Cl)cc3)=Nc3c(N)nc(N)nc3N2)ccc1Oc1nc(Nc2ccc(F)cc2)nc(N(C)C)n1 (stereo not drawn),35.5%
4,O=C(O)CC1S/C(=N/N=C/c2nc3ccccc3s2)NC1=O (stereo not drawn),104%
5,Cc1ccc(S(=O)(=O)N(CCn2ccnc2[N+](=O)[O-])CCn2ccnc2[N+](=O)[O-])cc1,100%
6,N#CCc1nnc(NC(=O)c2ccc(-n3c(=O)[nH]c4ccccc4c3=O)cc2)s1,104%
7,O=C(N/N=C/c1ccc(Br)o1)c1[nH]c2ccc(Br)cc2c1-c1ccccc1,6.96% (active)
8,COc1ccc(N=Nc2c(N)nn3c(-c4ccc([N+](=O)[O-])cc4)ccnc23)cc1,98.4%
9,Cn1cc(-c2cc(N)n3nc(-c4c[nH]c5ccc(Cl)cc45)cc3n2)c2cc(Br)cnc21,-79.1% (active)
10,CN1C(=O)C2(C(C#N)=C(c3ccc(Cl)cc3)Nc3c2c(-c2ccccc2)nn3-c2ccccc2)c2ccccc21 (stereo not drawn),106%
11,Cc1nn(-c2ccccc2)c2nc(C)n(C(=O)N/N=C/c3ccccc3)c(=O)c12,101%
12,CN1CCN(CCS(=O)(=O)Nc2cc(-c3ccc4ncnc(Nc5ccc(F)c(Cl)c5)c4c3)cnc2Cl)CC1,36.2%
13,COc1cc(C2CC(c3ccc(C(F)(F)F)cc3)=Nc3c(N)nc(N)nc3N2)ccc1Oc1nc(Nc2ccc(F)cc2)nc(N(C)C)n1 (stereo not drawn),53.2%
14,COc1ccc2[nH]c(=O)c(CSc3ccccc3Nc3nccc(-c4ccc5c(c4)OCO5)n3)cc2c1,106%
15,Cc1cc(=O)oc2cc(OCC(O)CNN3C(=O)c4cccc5c(N6CCN(C)CC6)ccc(c45)C3=O)ccc12 (stereo not drawn),84.3%
16,CC[C@]12C=CCN3CC[C@]4(C(=C(C(=O)OC)C1)Nc1cc(OC)c([C@@H]5[C@H]6O[C@H]6[C@@]6(CC)CC(C(=O)OC)=C7Nc8cc(OC)ccc8[C@@]78CCN5[C@@H]68)cc14)[C@@H]32,50.4%
17,C#CCCCNCCNc1ccnc2cc(Cl)ccc12,76.8%
18,CCOC(=O)/C(F)=C/C1CC1C(c1ccccc1)c1ccccc1 (stereo not drawn),75.1%
19,S=C(NCCc1ccccc1)Nc1ccc(OCc2nc3ccc(Cl)cc3[nH]2)cc1,37%

row,Structure (SMILES),growth
1,Cc1ccc(C(=O)C[n+]2cccc3c4ccccc4ccc32)cc1,19.5%
2,CCCn1c(NC(=O)c2cccc(C(N)=O)c2)nc2cc(CN3CCCCC3)ccc21,113%
3,CCC(=O)c1c2c(c3ccc4c5ccccc5ccc4n13)C(=O)c1ccccc1C2=O,88.5%
4,O=C1/C(=C/c2cnc(-c3ccccc3)s2)SC(=S)N1Cc1ccc2c(c1)OCO2,102%
5,O=c1[nH]c2ccccc2cc1COc1ccc(Nc2nccc(-c3ccc(Cl)cc3)n2)cc1,105%
6,O=C(/C=C1\C(=O)N(Cc2ccccc2)c2ccccc21)c1cc2ccccc2oc1=O,24.2%
7,COc1ccc(NC(=O)Cn2c(/C=C/c3cccc(Br)c3)nc3ccccc3c2=O)cc1,32.2%
8,O=c1ccc(Cn2c(C(F)(F)F)cc3c(Cl)ncnc32)c[nH]1,32.5%
9,CCCCC[C@@H]1C/C=C(\C)[C@@H](O)C(C)(C)C(=O)[C@@H](C)/C=C(\C)[C@@H]2C[C@H](O)C[C@](O)(CC(=O)O1)O2,47.3%
10,COc1cc(NC(=O)CSc2nnc(-c3ccc(-c4nc5ccc(Cl)cc5[nH]4)cc3)o2)cc(OC)c1OC,40.1%
11,Cc1ccc(C2CC(c3ccc(S(=O)(=O)NCCNc4nc(N(C)C)nc(N5CCOCC5)n4)cc3)=Nc3c(N)nc(N)nc3N2)cc1 (stereo not drawn),81.2%
12,CCCCNC(=S)Nc1ccc(OCc2nc3ccc(Cl)cc3[nH]2)cc1,21.8%
13,Nc1nn2c(-c3cc4cc(Br)ccc4oc3=O)ccnc2c1N=Nc1ccc(S(N)(=O)=O)cc1,58.6%
14,OCCn1cc(-c2nc3ccc4[nH]ncc4c3c3c2CCCC3)cn1,21.6%
15,CN(C)CCCc1ccc(Nc2cnn(C)c(=O)c2Cl)cc1,109%
16,Nc1cc2ccccc2c(=O)n1NC(=O)c1ccccc1,94.8%
17,Cn1cc(-c2cc(N)n3nc(-c4c[nH]c5ccccc45)cc3n2)c2cc(Cl)ccc21,-84.9% (active)
18,O=C(NC(=S)N1CCN(c2ncnc3c2cnn3-c2ccccc2)CC1)c1ccc(Br)cc1,81.7%
19,O=C(N/N=C/c1ccc(B(O)O)s1)c1[nH]c2ccc(Br)cc2c1-c1ccccc1,-74% (active)
